Test results: PubChem BioAssay AID2521 (Sanford-Burnham Center for Chemical Genomics, 2010)
Screen size: about 330,000 compounds; about 1,100 (0.33%) were called active.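 Rule for the calls: active = inhibition above about 40% at 20 µM (limit read from the data); inactive = the rest.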 This excerpt belongs to a sample that is enriched for actives.

Target: Apelin receptor (Homo sapiens) (UniProt P35414)
Test: blockade of apelin-induced APJ beta-arrestin recruitment – CHO-K1 cells, beta-arrestin complementation, luminescence, primary screen (AID 2521);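 note: cells challenged with 10 nM apelin-13 agonist together with compound; plate controls were apelin-13 plus DMSO wells for no effect and DMSO wells lacking apelin-13 for full effect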
Conditions: at 20 µM, stronger effect = higher value

Chain of Apelin receptor (Homo sapiens) (P35414 whole entry, looked up): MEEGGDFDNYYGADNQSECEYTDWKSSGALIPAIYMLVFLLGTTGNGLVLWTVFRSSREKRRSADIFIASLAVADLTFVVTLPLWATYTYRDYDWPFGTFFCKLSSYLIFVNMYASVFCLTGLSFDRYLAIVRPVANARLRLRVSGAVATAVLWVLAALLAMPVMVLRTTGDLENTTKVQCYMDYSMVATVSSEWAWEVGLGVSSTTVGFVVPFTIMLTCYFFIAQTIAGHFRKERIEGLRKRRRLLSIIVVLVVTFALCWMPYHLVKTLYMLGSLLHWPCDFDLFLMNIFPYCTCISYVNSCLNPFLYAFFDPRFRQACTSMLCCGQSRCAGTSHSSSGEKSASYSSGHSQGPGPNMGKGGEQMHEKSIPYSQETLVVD

SMILES | inhibition
Cc1ccc(SC(C)C(=O)NCc2ccc(F)cc2)cc1 (stereo not given) | 16.8% (inactive)
Cc1cc(C=O)c(C)n1-c1ccc(NC2CCCCC2)c([N+](=O)[O-])c1 | 11.5% (inactive)
C[C@H](NC(=O)c1nc[nH]c1C(=O)NCC(=O)OC(C)(C)C)C(=O)OCc1ccccc1 | -0.246% (inactive)
C=CCOc1ccc(/C=C/C(=O)OCC(=O)NC2CCCCCC2)cc1 | -9.63% (inactive)
COc1cccc2sc(Nc3nc(C)c(C(C)=O)s3)nc12 | 60.9% (active)
CCOc1cccc2c1OC1(CCCCC1)N1N=C(c3cccnc3)CC21 (stereo not given) | -4.03% (inactive)
Cc1cccc(N2CCC(NCc3c(C(=O)N4CCCCC4)nc4c(C)cccn34)CC2)c1 | -3.54% (inactive)
O=C(CCl)NNc1cccc(Cl)n1 | 47.2% (active)
Cc1cccc(N2CCN(S(=O)(=O)c3ccc4[nH]c(=O)c(=O)[nH]c4c3)CC2C)c1 (stereo not given) | 0.293% (inactive)
Nc1nc(SCC(=O)NNc2c(Cl)cc(Cl)cc2Cl)n[nH]1 | -14.8% (inactive)
COCCCNc1nc2ccccc2nc1NS(=O)(=O)c1ccc(F)cc1 | 8.77% (inactive)
Cc1nc2nc(CSc3nc4ccccc4s3)cc(=O)n2[nH]1 | -6.29% (inactive)
Cc1ccc(NC(=O)C2CC2c2ccccc2)cc1 (stereo not given) | 0.756% (inactive)
CN(C(=O)COC(=O)Cn1cnc2c1c(=O)n(C)c(=O)n2C)C1(C#N)CCCCC1 | -8.66% (inactive)
Cc1ccc(CC(=O)Nc2cccc(C#N)c2)cc1 | 7.58% (inactive)
CN(C)S(=O)(=O)c1cccc(NC(=S)NCc2ccc3c(c2)OCO3)c1 | 3.11% (inactive)
Cc1ccc(S(=O)(=O)N(Cc2ccc(Cl)cc2)c2ccccc2C(=O)NCc2cccnc2)cc1 | -7.26% (inactive)
O=C(NNC(=S)NC1CC2CCC1C2)c1ccc(Cl)cc1 (stereo not given) | -4.76% (inactive)
CCOC(=O)c1c(/N=C/C2C(=O)CC(C)(C)CC2=O)sc(C)c1C | 3.91% (inactive)
COc1ccc(CNc2cc(C)cc(C)c2)cc1OC | -9.47% (inactive)

SMILES | inhibition
NC(=O)NC(=O)C(OC(=O)CCNS(=O)(=O)c1ccccc1)c1ccccc1 (stereo not given) | 12.8% (inactive)
COc1ccc(/C(C)=N\NC(=O)c2ccc(-c3ccccc3)cc2)c(F)c1 | 8.03% (inactive)
COc1ccc(OC(C)C(=O)Nc2cccnc2)cc1 (stereo not given) | 15.8% (inactive)
CSCCC(NC(=O)COc1ccccc1)C(=O)OCCOc1ccc(F)cc1 (stereo not given) | 4.85% (inactive)
COc1cc2ccccc2cc1C(=O)Nc1nc(C)c(C(C)=O)s1 | 1.17% (inactive)
COc1cc(/C=C(\C#N)c2nc3c(s2)CC(C)CC3)ccc1O (stereo not given) | 40.9% (active)
O=C(NC1CCCCC1)C1CCC(CNS(=O)(=O)c2ccccc2)CC1 (stereo not given) | -0.098% (inactive)
CCCc1nc2c(C)cc(-c3nc4ccccc4n3C)cc2n1Cc1ccc(-c2ccccc2C(=O)O)cc1 | 9.96% (inactive)
O=C1Nc2ccc([N+](=O)[O-])cc2C1=Nc1cccc(CO)c1 | 66% (active)
CC(Oc1ccccc1F)C(=O)NN (stereo not given) | -7.83% (inactive)
O=C(Nc1ccc([N+](=O)[O-])cc1)C1(c2ccccc2)CCOCC1 | 4.46% (inactive)
Cc1ccc(C)c2[nH]c(=O)c(CN(Cc3cccnc3)C(=S)NCc3ccco3)cc12 | 5.44% (inactive)
CCOC(=O)C(CCOc1cccc(CC)c1)C(=O)OCC | 0.162% (inactive)
CC1=C(C(=O)Nc2cc(C)ccn2)C(c2cnn(C)c2)C2=C(CC(c3ccccc3)CC2=O)N1 (stereo not given) | -2.45% (inactive)
O=[N+]([O-])c1c(NCCO)cc(Sc2nc3ccccc3s2)c2nonc12 | 95.4% (active)
Cc1cc(/C=N/NC(=O)CC2(C)OCCO2)c(C)n1-c1ccc(Cl)c(Cl)c1 | -22.8% (inactive)
CC(=O)c1c(C)[nH]c(C(=O)CN2C(=O)NC(C)(C)C2=O)c1C | 8.53% (inactive)
O=C1/C(=C/c2coc3ccc(O)cc3c2=O)SC(=S)N1c1ccccc1 | 29.3% (inactive)
COc1ccc(S(=O)(=O)n2cnc3ccccc32)c(C)c1 | 2.56% (inactive)
Cc1cccc(-n2c(O)c(C=Nc3ccccc3N)c(=O)[nH]c2=O)c1 | 55.5% (active)

SMILES | inhibition
O=S(N1CCCCCC1)C12CC3CC(CC(C3)C1)C2 (stereo not given) | -12.7% (inactive)
CN(CC(=O)Nc1ccc(F)c(F)c1F)C(=O)C1CC(=O)N(C2CCCC2)C1 (stereo not given) | 19.9% (inactive)
Cc1csc(NC(=S)Nc2cccc(Cl)c2)n1 | 40.6% (active)
CC(=O)/C(=N\Nc1ccc(Cl)cc1Cl)Sc1cccc2cccnc12 | 50.3% (active)
CC(C)C(=O)N1CC(=O)Nc2ccc(F)cc2C1c1ccc(F)cc1 (stereo not given) | 5.88% (inactive)
O=[N+]([O-])c1ccc(N(CCO)Cc2ccccc2)c([N+](=O)[O-])c1 | -2.49% (inactive)
CCc1c(C)sc(NC(=O)c2cccs2)c1C(N)=O | 1.68% (inactive)
CC(Oc1ccc(F)cc1)C(=O)Nc1cc(S(=O)(=O)N2CCOCC2)ccc1N1CCN(C)CC1 (stereo not given) | 11.7% (inactive)
Cc1ccc(-n2c(C)cc(C(=O)CSc3nnc4ccccn34)c2C)cc1 | -19.2% (inactive)
CN(C)S(=O)(=O)c1cccc(NC(=S)N/N=C/C(=O)c2ccccc2)c1 | 41.5% (active)
Cn1c(=O)c2c(-c3cccc(Br)c3)c(C#N)c(N)nc2n(C)c1=O | -4.62% (inactive)
CC(=O)C1=C(O)C(=O)N(c2cccnc2)C1c1ccc([N+](=O)[O-])cc1 (stereo not given) | 5.89% (inactive)
COC(=O)c1ccc(NCC(=O)N2CCCCCC2)cc1 | -5.46% (inactive)
C=CCn1c(N)c(C(=O)OCC(C)C)c2nc3ccccc3nc21 | 74.2% (active)
CC(C)(C)OC(=O)C[C@@H]1C/C=C\C[C@@H](CC(=O)NCCO)C(=O)N[C@H](Cc2c[nH]c3ccccc23)COC1=O | 0.599% (inactive)
CN1C=CC=C/C1=C1\SC(=S)N(Cc2ccccc2)C1=O | 3.59% (inactive)
Cc1nonc1OCCn1nnnc1N | -11.5% (inactive)
CSC1=N/C(=C\C=C\c2cccs2)C(=O)S1 | 5.36% (inactive)
c1ccc2cc(CCCc3cc4ccccc4cn3)ncc2c1 | 9.5% (inactive)
Cc1ccc(NC(=S)N(CCCN2CCCC2)Cc2cccn2Cc2ccc(Cl)cc2)cc1 | -11.3% (inactive)
